proKLK7 act = proKLK7 (human) activation, primary screen. AID 652039. P49862. actives 0.9% (n = 370,000). activation, % at 7 µM. purified proKLK7, EDANS-DABCYL substrate fluorescence; 100% is mature enzyme control, 0% vehicle;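 active = activation above the mean of all tested compounds plus 3 SD, computed per campaign excluding outliers beyond control limits, cut at about 13% in these data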
Target sequence (P49862 whole entry, looked up): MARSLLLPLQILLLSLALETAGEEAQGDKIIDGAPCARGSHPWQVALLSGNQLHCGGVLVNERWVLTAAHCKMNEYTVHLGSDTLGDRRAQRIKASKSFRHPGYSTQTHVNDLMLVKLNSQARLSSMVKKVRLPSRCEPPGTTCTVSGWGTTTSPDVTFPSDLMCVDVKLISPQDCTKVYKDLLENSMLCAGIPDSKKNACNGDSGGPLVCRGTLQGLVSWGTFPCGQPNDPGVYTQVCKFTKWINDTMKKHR
HGIII-sPLA2 inh = Inhibits HGIII-sPLA2 liposome hydrolysis, primary screen; AID 743126; QFRET BODIPY PC-A2 liposome hydrolysis, fluorescence; inhibition, % at 12.2 µM; actives 0.56% (n = 370,000);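 active = inhibition above mean plus 3 SD of compounds lying within the high and low control bounds, cut at about 19% in these data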;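 also: 0% = median of test compound wells and 100% = no enzyme DMSO wells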
CendR NRP1 mod = alters CendR peptide binding to human NRP-1; O14786; FAM-RPARPAR peptide binding to NRP-1, fluorescence polarization; inhibition, % at 25 µM; actives 0.85% (n = 360,000);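 active = inhibition or corrected inhibition above about 18%, plus a signal ratio from 0.5 to 1.5, limit read from the data, passing the limit was not always enough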
ADAM17 inh = inhibits human ADAM17; P78536; recombinant ADAM17, EDANS/DABCYL FRET peptide cleavage; inhibition, % at 6.95 µM; actives 0.83% (n = 370,000); AID 720648;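 active = inhibition above the mean of compounds lying between control limits plus 3 SD, set per campaign, cut at about 8.5% in these data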;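 also: 0% = DMSO-only wells as the low control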
ADAM10 inh = inhibits human ADAM10; actives 0.62% (n = 370,000); recombinant ADAM10, EDANS/DABCYL FRET peptide cleavage, 3 h; AID 720582; inhibition, % at 7 µM; O14672;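 active = inhibition above a per-campaign cutoff equal to the mean of compounds falling between control-based bounds plus 3 SD, cut at about 20% in these data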;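 also: 0% = DMSO wells while the 100% control is not disclosed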
sPLA2 confirm = human GIII-sPLA2 inhibition, confirmation | shares compounds with HGIII-sPLA2 inh | recombinant hGIII-sPLA2, BODIPY PC-A2 QFRET fluorescence | actives 34% (n = 2,000) | inhibition, % at 12.2 µM;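 active = mean inhibition across triplicates above the hit cutoff set in the earlier primary screen, cut at about 19% in these data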;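 also: 0% = enzyme with DMSO and 100% = DMSO wells lacking enzyme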
BODIPY interf = optically interferes with 535nm fluorescence in sPLA2 counter-screen. shares compounds with HGIII-sPLA2 inh. BODIPY FL product fluorescence interference, QFRET. inhibition, % at 12.2 µM. actives 8.5% (n = 2,000);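 active = average inhibition above the solvent-only control mean plus 3 SD, cut at about 6% in these data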;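 also: 0% = DMSO with substrate plus product and 100% = DMSO with substrate alone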
BODIPY interf DR = counter-screen for HGIII-sPLA2 inhibitors: 535nm fluorescence interference, dose response; shares compounds with HGIII-sPLA2 inh; BODIPY FL product fluorescence interference, cell-free; IC50, µM; 240 tested, under 10 active; AID 743455;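 active = IC50 at or below 10 µM; inactive = IC50 above 10 µM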
* marks the source's active call; other numbers are inactive results; ! = not active in a repeat. The list is not random: actives were taken first. Their share in the collection is about 3.4%.

Results for COC(=O)C1=C(C)N(Cc2ccc(C(F)(F)F)cc2)C(=NCc2ccc(OC)cc2)NC1c1ccccc1 (centres undefined) ?
proKLK7 act: -0.4; HGIII-sPLA2 inh: 21.1*; ADAM17 inh: 1.5; ADAM10 inh: 5.3; sPLA2 confirm: -23.9; BODIPY interf: -34.8

How did Cn1c(CSCc2ccc(Cl)cc2)n[nH]c1=S do in these assays?
proKLK7 act: -0.6; HGIII-sPLA2 inh: 19.6*; CendR NRP1 mod: 8.8; ADAM17 inh: -2.1; ADAM10 inh: -11.2; sPLA2 confirm: 18.3; BODIPY interf: -2.7

Results for CC(NC(=O)CN1CCOCC1)c1ccc(F)cc1 (centres undefined) ?
proKLK7 act: 0.0; HGIII-sPLA2 inh: 20.6*; CendR NRP1 mod: -1.4; ADAM17 inh: -1.1; ADAM10 inh: -4.9; sPLA2 confirm: -5.1; BODIPY interf: -5.0

What do the screens show for `COc1ccc(CN2C3=N[C@H](c4ccccc4)CC(=O)N3/C(=C\c3ccccc3)C2c2ccco2)c(OC)c1` (some centres undefined)?
proKLK7 act: -0.2; HGIII-sPLA2 inh: -0.5; ADAM17 inh: 3.5; ADAM10 inh: 5.9

What do the screens show for `CNC(=S)NN=C(C)c1ccc(OC)cc1O`?
proKLK7 act: -0.5; HGIII-sPLA2 inh: 26.6*; CendR NRP1 mod: -13.6; ADAM17 inh: 1.7; ADAM10 inh: 3.2; sPLA2 confirm: 31.2*; BODIPY interf: 3.5; BODIPY interf DR: >122

How did Cc1cccc(N2C(=O)SC(N(C)c3ccccc3)C2=O)c1 (centres undefined) do in these assays?
proKLK7 act: 0.0; HGIII-sPLA2 inh: 9.3; CendR NRP1 mod: -4.8; ADAM17 inh: -4.0; ADAM10 inh: 6.6

What do the screens show for `C#CCNC(=O)C[C@H]1C(=O)N(CCCOC)C2=CCCC[C@@]21C(=O)OCC`?
proKLK7 act: 0.2; HGIII-sPLA2 inh: 2.3; ADAM17 inh: -3.5; ADAM10 inh: -3.9

Results for Cc1ccc(S(=O)(=O)NCC(=O)N2CCN(c3ccccn3)CC2)cc1C ?
proKLK7 act: -0.1; HGIII-sPLA2 inh: -0.2; ADAM17 inh: -3.4; ADAM10 inh: -15.9

How did COc1ccccc1NC(=S)NNC(=O)c1nn(C)c(C)c1Br do in these assays?
proKLK7 act: -0.9; HGIII-sPLA2 inh: 44.4*; CendR NRP1 mod: -12.0; ADAM17 inh: 3.8; ADAM10 inh: -0.7; sPLA2 confirm: 28.8*; BODIPY interf: 5.5; BODIPY interf DR: >122

What do the screens show for `CCOC(=O)CNC(=O)N(C)[C@H]1C[C@H]2c3[nH]c4c(-c5ccccc5)cccc4c3CCN2C(=O)[C@H]1[C@H](C)O`?
proKLK7 act: -46.3; HGIII-sPLA2 inh: 0.0; ADAM17 inh: -363.9; ADAM10 inh: inactive

How did CCOC(=O)C1=C(C)N(C)C(=S)NC1c1ccccc1Cl (centres undefined) do in these assays?
proKLK7 act: -0.5; HGIII-sPLA2 inh: 21.2*; CendR NRP1 mod: -2.8; ADAM17 inh: 1.8; ADAM10 inh: 2.5; sPLA2 confirm: 19.0; BODIPY interf: -4.7

Results for CS(=O)(=O)N(CC(O)CON=C1c2ccccc2-c2ccccc21)c1ccc(F)cc1 (centres undefined) ?
proKLK7 act: -0.2; HGIII-sPLA2 inh: -48.8; CendR NRP1 mod: -8.6; ADAM17 inh: 4.2; ADAM10 inh: 13.3

What do the screens show for `O=C(OCn1nnc2ccccc2c1=O)c1cc(-c2ccccc2)nc2ccccc12`?
proKLK7 act: -0.7; HGIII-sPLA2 inh: 23.4*; CendR NRP1 mod: 13.5; ADAM17 inh: -6.1; ADAM10 inh: -19.2; sPLA2 confirm: -3.6; BODIPY interf: -1.5

Results for COc1ccc(Nc2nc(N)c([N+](=O)[O-])c(NCCO)n2)cc1 ?
proKLK7 act: 0.5; HGIII-sPLA2 inh: -0.8; CendR NRP1 mod: 5.1; ADAM17 inh: 2.1; ADAM10 inh: -1.4

How did O=C(N/N=C/c1coc2ccccc2c1=O)c1cc(Br)ccc1O do in these assays?
proKLK7 act: 0.3; HGIII-sPLA2 inh: 21.8*; CendR NRP1 mod: 69.6; ADAM17 inh: -8.3; ADAM10 inh: -14.9; sPLA2 confirm: 13.4; BODIPY interf: 0.8

What do the screens show for `C[C@H](O)[C@@H]1CN2CCc3c([nH]c4c(-c5ccc6c(c5)OCO6)cccc34)[C@@H]2C[C@@H]1N(C)C(=O)c1ccco1`?
proKLK7 act: -0.3; HGIII-sPLA2 inh: -0.5; ADAM17 inh: -1.7; ADAM10 inh: -0.7
